# Experimental data reported in PubChem BioAssay (NCATS).
# Inconclusive results are not listed. Where a call stands in place of a potency, no number is given. Calls of active or inactive are those of the source. The call rests on the fitted dose curve; in most records, active means well fitted inhibition curve with a large enough effect; inconclusive means small, poorly fitted or top-dose-only effect; inactive means no such curve, though single readings can be large or run the other way.
# Assay: P-glycoprotein substrates identified in KB-3-1 adenocarcinoma cell line, qHTS therapeutic library screen (AID 1346986); further: nearly all actives have a fitted effect of over 60% in size
# Conditions: KB-3-1 parental cells viability, CellTiter-Glo, 72 h; series mostly up to 44.5 µM
# In short: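 Viability read by CellTiter-Glo after 72 h compound exposure in dose-response of KB-3-1 and KB-8-5-11 (P-gp-high) cells. Hits needed AC50 < 10 uM, >50% maximum response and curve class -1.1 to -2.4. Cherry-picks retested ± tariquidar, including pcDNA/MDR-19 HEK-293 pair.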
Structure (SMILES),Potency,outcome
CCOc1ccc(-c2ccc(Cn3c(CC(C)(C)C(=O)O)c(SC(C)(C)C)c4cc(OCc5ccc(C)cn5)ccc43)cc2)cn1,inactive,–
COCC(=O)N1CCc2cc(-c3csc(NC(=O)c4cc(OC)cc(OC)c4)n3)ccc21,inactive,–
CC(=O)OC[C@@]12[C@@H](OC(C)=O)C[C@@H](C)[C@](C)([C@@H]3C[C@H]4C=CO[C@H]4O3)[C@H]1CCC[C@]21CO1,inactive,–
CC(=O)OCCC(C)CCC1C(C)(O)CCC2C(C)(C)CCCC21C (stereo not drawn),inactive,–
CC[C@H](/C=C/[C@@H](C)[C@H]1CC[C@H]2[C@@H]3CC=C4C[C@@H](O)CC[C@]4(C)[C@H]3CC[C@]12C)C(C)C,–,inactive [at 5.11 µM]
O=C(/C=C/c1ccccc1)OCC1=CC[C@@H]2C(C(=O)O)=CO[C@@H](O[C@@H]3O[C@H](CO)[C@@H](O)[C@H](O)[C@H]3O)[C@H]12,inactive,–
O=c1ccn(C2OC(CO)C(O)C2O)c(=O)[nH]1 (stereo not drawn),inactive,–
C=C[C@H]1[C@H](O[C@@H]2O[C@H](CO[C@@H]3OC[C@](O)(CO)[C@H]3O)[C@@H](O)[C@H](O)[C@H]2O)OC=C2C(=O)OCC[C@H]21,inactive,–
O=C(NCc1ccc(OC(F)(F)F)cc1)C1c2ccccc2C(=O)N1C1CCOCC1 (stereo not drawn),inactive,–
CC1(C)CC[C@]2(C(=O)O[C@@H]3O[C@H](CO)[C@@H](O)[C@H](O)[C@H]3O)CC[C@]3(C)C(=CCC4[C@@]5(C)C[C@@H](O)[C@H](O)[C@@](C)(CO)C5CC[C@]43C)C2C1 (stereo partly drawn),inactive,–
COc1cc(C2c3cc(O)c(OC)cc3CC(CO)C2CO)ccc1O (stereo not drawn),inactive,–
CCn1c2ccccc2c2cc(CNC)ccc21,inactive,–
COc1cc([C@H]2OC[C@]3(OC(C)=O)[C@@H](c4ccc(O[C@@H]5O[C@H](CO)[C@@H](O)[C@H](O)[C@H]5O)c(OC)c4)OC[C@H]23)ccc1O,inactive,–
COc1cc(COC2OC(CO)C(O)C(O)C2O)cc(OC)c1O (stereo not drawn),inactive,–
c1ccc(Nc2nc3c(s2)CCCc2[nH]ncc2-3)nc1,inactive,–
COC(=O)C1=COC(O[C@@H]2O[C@H](CO)[C@@H](O)[C@H](O)[C@H]2O)/C(=C\COC(=O)c2ccc(OC3OC(CO)C(O)C(O)C3O)c(OC)c2)C1CC(=O)OCCc1ccc(O)cc1 (stereo partly drawn),–,inactive [at 9.29 µM]
CC(=O)O[C@@H]1[C@H](O[C@@H]2OC[C@](O)(CO)[C@H]2O)[C@@H](O[C@@H]2O[C@@H](C)[C@H](O)[C@@H](O)[C@H]2O)[C@H](OC(=O)[C@]23CCC(C)(C)C[C@H]2C2=CCC4[C@@]5(C)C[C@H](O)[C@H](O[C@@H]6O[C@H](C(=O)O)[C@@H](O)[C@H](O)[C@H]6O)[C@@](C)(C(=O)O)C5CC[C@@]4(C)[C@]2(C)CC3)O[C@@H]1C (stereo partly drawn),–,inactive [at 9.29 µM]
O=C(C1CC1)N1CC[C@@H](Cc2n[nH]c(=O)n2-c2ccc(-c3ccc4occc4c3)cc2)C1,inactive,–
OC1COC(OCC2OC(OCCc3ccccc3)C(O)C(O)C2O)C(O)C1O (stereo not drawn),inactive,–
C=CC(C)(O)CC/C=C(\C)C(=O)OCC1OC(OC2CCC3(C)C(CCC4(C)C3CC=C3C5CC(C)(C)C(O)CC5(C(=O)O)CCC34C)C2(C)C)C(O)C(OC2OC(CO)C(O)C(OC3OC(CO)C(O)C(OC4OC(COC5OC(CO)C(O)C(O)C5O)C(O)C(O)C4O)C3O)C2O)C1O (stereo not drawn),–,inactive [at 9.29 µM]
COc1ccc(/C=C/C(=O)O[C@H]2[C@@H]3C=CO[C@@H](O[C@@H]4O[C@H](CO)[C@@H](O)[C@H](O)[C@H]4O)[C@@H]3[C@@]3(CO)O[C@@H]23)cc1O,inactive,–
O=C1N(CC2CCCCN2)CCN1c1ccccc1 (stereo not drawn),inactive,–
O=C1NC(=Nc2ccccc2F)S/C1=C\c1ccc(C(=O)O)cc1,inactive,–
CC(/C=C/C1(O)C(C)CC(O)CC1(C)C)OC1OC(CO)C(O)C(O)C1O (stereo not drawn),inactive,–
CC1(C)CC[C@]2(C(=O)O)CC[C@]3(C)C(=CCC4[C@@]5(C)C[C@H](O)[C@H](O[C@@H]6OC[C@H](O)[C@H](O)[C@H]6O)[C@@](C)(CO)C5CC[C@]43C)[C@@H]2C1 (stereo partly drawn),inactive,–
C/C=C/C1=CC2=C(CO1)C(=O)[C@](C)(O)[C@H](OC(=O)c1c(O)cc(OC)c(O)c1C)C2,inactive,–
NCCCC[C@H](NC(=O)[C@@H]1Cc2ccccc2CN1C(=O)CCC(=O)c1ccccc1)C(=O)NCC(c1ccccc1)c1ccccc1,inactive,–
CN1C(=O)c2ccccc2-n2c(nc3ccccc3c2=O)/C1=C/c1ccccc1,inactive,–
